Assay results published in PubChem BioAssay (NCI).
This is part of a sample that, as a whole, favours compounds with a hit. Of some 83,000 tested, about 20% had one in any assay.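 Results are percent growth after 48 hours of single-concentration exposure. 100 means growth as in untreated cells, lower positive values show inhibition; negative values down to -100 show cell death.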 Values without a mark were called inactive. The source made the active and inactive calls. Rule for the calls: active = growth percent below 10; inactive = the rest.

Legend:
Test in all cases: NCI-60 one-dose screen, 48 h (100 = growth as untreated, 0 = no growth, -100 = all killed)
SR leukemia = conditions: 10 µM unless noted
RPMI-8226 leukemia = conditions: 10 µM unless noted
OVCAR-8 ovarian = conditions: 10 µM unless noted
OVCAR-5 ovarian = conditions: 10 µM unless noted
SK-OV-3 ovarian = conditions: 10 µM unless noted
IGROV1 ovarian = conditions: 10 µM unless noted
OVCAR-3 ovarian = conditions: 10 µM unless noted
NCI/ADR-RES ovarian = conditions: 10 µM unless noted
T-47D breast = conditions: 10 µM unless noted
BT-549 breast = conditions: 10 µM unless noted
MDA-MB-435 melanoma = conditions: 10 µM unless noted
SW-620 colon = conditions: 10 µM unless noted
MCF7 breast = conditions: 10 µM unless noted
HCT-116 colon = conditions: 10 µM unless noted
HCC-2998 colon = conditions: 10 µM
KM12 colon = conditions: 10 µM unless noted
HS 578T breast = conditions: 10 µM
OVCAR-4 ovarian = conditions: 10 µM unless noted

SMILES | growth (SR leukemia) | growth (RPMI-8226 leukemia) | growth (OVCAR-8 ovarian) | growth (OVCAR-5 ovarian) | growth (SK-OV-3 ovarian) | growth (IGROV1 ovarian) | growth (OVCAR-3 ovarian) | growth (NCI/ADR-RES ovarian) | growth (T-47D breast) | growth (BT-549 breast) | growth (MDA-MB-435 melanoma) | growth (SW-620 colon) | growth (MCF7 breast) | growth (HCT-116 colon) | growth (HCC-2998 colon) | growth (KM12 colon) | growth (HS 578T breast) | growth (OVCAR-4 ovarian)
COc1ccc(/C(C)=C(\c2ccc(Cl)cc2)c2ccc(OCCN3CCCCCC3)cc2)cc1 | 1.94% (active) | 51.2% | 69.1% | 74.3% | 55.7% | 67.1% | 58.2% | 82.8% | 39.6% | 63.5% | 65.9% | 45% | 36.5% | 38.3% | 82.1% | 31.2% | – | –
CC(C)=CCc1cc2c(cc1O)C1=C(C(=O)C3=C(C1=O)S(=O)(=O)CCN3)C(C=C(C)C)O2 (centres undefined) | 2.02% (active) | 9.78% (active) | -5.83% (active) | -72.4% (active) | -3.23% (active) | -30.6% (active) | 0.0791% (active) | 73.8% | -2.63% (active) | -73.6% (active) | -52.6% (active) | -18.9% (active) | -50.7% (active) | -24.8% (active) | -66% (active) | 13.6% | 11.1% | –
CNC(=O)c1nn(C)c2c1C(C)(C)Cc1cnc(Nc3ccc(N4CCN(C)CC4)cc3)nc1-2 | -1.85% (active) | 0.421% (active) | 8.9% (active) | 9.13% (active) | -16.9% (active) | 2.47% (active) | 20.7% | 9.88% (active) | -5.71% (active) | 5.23% (active) | 21.1% | 11.5% | 10.4% | 0.153% (active) | 10.4% | – | – | –
CNC(=O)c1cc(Oc2ccc(NC(=O)Nc3cc(C(C)(C)C)nn3-c3ccc4ncccc4c3)c(F)c2)ccn1 | -8.95% (active) | 0.22% (active) | -30.2% (active) | -3.54% (active) | -13.3% (active) | -20.2% (active) | 1.66% (active) | – | -17.7% (active) | -38.2% (active) | -88% (active) | -0.427% (active) | -6.46% (active) | -51.8% (active) | -31.5% (active) | -23.8% (active) | – | -13.6% (active)
NS(=O)(=O)c1ccc(CCN2C(=O)/C(=C\c3ccc(Cl)cc3)C=C2c2ccc3ccccc3c2)cc1 | 83.3% | 89.6% | 83.7% | 89.5% | 84% | 94.2% | 104% | 95.3% | 71.8% | 95.1% | 97% | 106% | 90.6% | 89.5% | 94.8% | 93% | 101% | –
CC1(O)CCC(Nc2cc(-c3ccc(C(F)(F)F)cc3)c(C#N)c3nc4ccccc4n23)CC1 (centres undefined) | 79.4% | 56.8% | 78.3% | 99% | 68.6% | 79.3% | 81.4% | 61.8% | 53% | 38.2% | 64.7% | 90.5% | 43.9% | 53.6% | – | 68.7% | 74.4% | –
COc1cc2c(Nc3ccc(Br)cc3F)ncnc2cc1OCC1CCN(C)CC1 | -6.08% (active) | 26.8% | 27.6% | 34.8% | -5.59% (active) | -21.9% (active) | 42.4% | – | -22.9% (active) | 42.9% | -42.8% (active) | 31.8% | 31.3% | 24.3% | 19.3% | 38.1% | – | 36.4%
COc1ccc(C(=O)c2cc(OC)c(OC)c(OC)c2)cc1/C=C/C(=O)c1ccc(F)cc1 | 3.26% (active) | 23.3% | 53.3% | 1.82% (active) | 93.5% | 91.7% | 61.4% | 31.1% | 67.3% | 81.2% | 60.5% | 9.38% (active) | 19.6% | 1.33% (active) | 97.1% | 39.8% | 98% | –
CC(C)(C)c1nc(-c2cccc(NS(=O)(=O)c3c(F)cccc3F)c2F)c(-c2ccnc(N)n2)s1 | 50.4% | 75.5% | 94.7% | 41.1% | 71.9% | 64.5% | 103% | 95.5% | 92.6% | 118% | 87.3% | 73.3% | 79.7% | 48.1% | 85.1% | 44.6% | – | –
COc1cc(Nc2ncc(F)c(Nc3ccc4c(n3)N(COP(=O)(O)O)C(=O)C(C)(C)O4)n2)cc(OC)c1OC | 21.6% | 46.4% | 28.7% | 17.6% | -41.4% (active) | -17.6% (active) | 43.4% | 20.5% | 14.4% | 1.78% (active) | 26.5% | 38.2% | 25.7% | 22.1% | 66.8% | 11.7% | – | –
CC(=O)c1cnc2ccc(-c3cc(Cl)c(O)c(Cl)c3)nc2c1NC1CCC(CN(C)C)CC1 (centres undefined) | -16% [2.5 µM] (active) | -24.3% [2.5 µM] (active) | -22.9% [2.5 µM] (active) | 2.38% [2.5 µM] (active) | -32.6% [2.5 µM] (active) | -17.3% [2.5 µM] (active) | 2.02% [2.5 µM] (active) | – | -22.9% [2.5 µM] (active) | -44.9% [2.5 µM] (active) | -37.2% [2.5 µM] (active) | 6.12% [2.5 µM] (active) | -4.22% [2.5 µM] (active) | -2.49% [2.5 µM] (active) | – | -2.64% [2.5 µM] (active) | – | -9.08% [2.5 µM] (active)
O=C(CNc1nc2ccccc2s1)Nc1ccc(-c2nc3ccccc3s2)cc1 | 91.3% | 107% | 102% | 98.4% | 107% | 66.6% | 98% | 102% | 73.9% | 106% | 109% | 109% | 24.8% | 98.9% | 92.1% | 99.2% | 100% | –
CC(=O)OC1Oc2ccccc2-c2oc(=O)c(-c3cc4ccc(N(C)C)cc4oc3=O)cc21 (centres undefined) | -19.9% (active) | -20.5% (active) | 37.1% | 26.3% | 48.1% | – | 43% | 38.9% | -4.17% (active) | 15.9% | 44.5% | 61.7% | 68.5% | 20.7% | – | 71.8% | -3.16% (active) | 39.1%
CCc1cnn2c(NCc3ccc[n+]([O-])c3)cc(N3CCCC[C@H]3CCO)nc12 | -17.3% (active) | -16.2% (active) | -6.3% (active) | 4.89% (active) | -17.8% (active) | 5.6% (active) | 12.3% | -0.875% (active) | -16.9% (active) | -15.7% (active) | -35.4% (active) | -4.01% (active) | 1.85% (active) | 1.22% (active) | -37.3% (active) | 1.55% (active) | – | –
COc1ccc(-c2ccc3c(N4CCOC[C@@H]4C)nc(N4CCOC[C@@H]4C)nc3n2)cc1CO | 9% (active) | 4.83% (active) | -3.37% (active) | 7.09% (active) | -33.7% (active) | -33.2% (active) | 13% | – | -35% (active) | -6.65% (active) | -14.1% (active) | 8.32% (active) | 5.12% (active) | 21.9% | 10.3% | 13.1% | – | -26% (active)
CCCCN1CCCC[C@@H]1C(=O)N[C@H](C(=O)N(C)[C@H](CCc1nc(C(=O)N[C@@H](Cc2ccccc2)C[C@H](C)C(=O)OC)cs1)C(C)C)C(C)C | 7.34% (active) | 7.01% (active) | 82.6% | 95.1% | 75.4% | 50.3% | 65.2% | 65.4% | 45.3% | 52.3% | -6.94% (active) | 85.3% | 35.6% | 41.5% | 67.6% | 47.7% | 90% | –
